Data as given in PubChem BioAssay (NCI).
This is part of a sample that, as a whole, favours compounds with a hit. Of some 83,000 tested, about 20% had one in any assay.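 Plates (96-well) were seeded with cells, treated with compound at one concentration, and incubated for 48 hours before percent growth was determined.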 Unmarked numbers belong to inactive results. The source made the active and inactive calls. How the source made its calls: active means growth percent below 10; inactive means the rest.

Test system: HL-60(TB) leukemia
Test: NCI-60 one-dose screen, 48 h (100 = growth as untreated, 0 = no growth, -100 = all killed)
Settings: 10 µM unless noted

| SMILES | growth |
| --- | --- |
| O=C1/C=C/[C@@H](O)[C@@H]2C[C@@H](O)C[C@H]2/C=C/CCC[C@H](CCc2cccc3ccccc23)O1 | -44.8% (active) |
| Nc1cc(C(F)(F)F)c(-c2cc(N3CCOCC3)nc(N3CCOCC3)n2)cn1 | -41.3% (active) |
| N#Cc1c(Nc2ccc(N3CCOCC3)cc2)nc(SCC(=O)c2ccc(Br)cc2)nc1-c1ccccc1 | 86.2% |
| Oc1ccc([S+](c2ccc(O)cc2)c2ccc(O)cc2)cc1 | 110% |
| C[C@]12CC[C@@H]3c4cc(O)c(O)cc4CC[C@H]3[C@@H]1CC[C@@H]2O | 4.62% (active) |
| Nc1cc2[nH]c(=O)c3ccccc3c2cc1Br | 125% |
| COC(=O)N[C@@H](C)CNc1nccc(-c2cn(C(C)C)nc2-c2cc(Cl)cc(NS(C)(=O)=O)c2F)n1 | 26.6% |
| Cc1ccc(Cn2c(-c3cccs3)nc3ccccc32)cc1 | 122% |
| CCCCOP(=O)(OCCCC)C(C(=O)OCC)C(CC(=O)OCC)C(=O)OCC (configuration not stated) | 102% |
| Cn1cc(-c2csc(-c3cn(C)c4ncccc34)n2)c2ccccc21 | -3.85% (active) |
| COP(=O)(OC)C(c1ccccc1)(c1ccccc1)c1ccccc1 | 45.3% |
| COc1ccc(/C=C/C(=O)Nc2ccc(-c3nc4ccc(F)cc4s3)cc2)cc1 | 91.4% |
| O=C(CN1C(=O)S/C(=C\C(Cl)=C\c2ccccc2)C1=O)NCCCn1ccnc1 | -4.78% (active) |
| COc1ccc(OC)c(/C=C2\CCc3ccccc3C2=O)c1 | 16.9% |
| O=S(=O)(O)c1cccc(Nc2ccc3ccccc3c2)c1 | 89.9% |
| NC(=O)Nc1cc(-c2cccc(F)c2)sc1C(=O)N[C@H]1CCCNC1 | -29.9% (active) |
| Nc1c(C(=O)Nc2c(Cl)cccc2Cl)sc2nc3c(cc12)C(=O)CCC3 | 11.5% |
| C=CCCCCCCCCC(=O)OC(C)C | 117% |
| O=c1[nH]c2ccc(Br)cc2c2c1C(c1ccc(Cl)cc1)c1c(ncn3nc(-c4ccco4)nc13)O2 (configuration not stated) | 72.7% |
| O=C(Cn1nncc1CN1C(=O)CSC1=O)Nc1ccc(F)cc1 | 100% |
| CCN(CC)CCCC(C)Nc1cc(-c2cccc(OC(F)(F)F)c2)nc2ccc(N3CCCC3)cc12 (configuration not stated) | -61% (active) |
| COc1nccc2c(Sc3ccccc3)nc(N)nc12 | 97.6% |
| CCn1cc(C(=O)O)c(=O)c2cc(F)c(N3CCN(CC(=O)Nc4ccccc4)C(C)C3)c(F)c21 (configuration not stated) | 104% |
| COC(=O)c1c2c(c(C)[n+]([O-])c1C)C(=O)C(NCCN1CCOCC1)=CC2=O | 52.4% |
| CN(C)CCNC(=O)c1ccc(-c2nc3ccc4[nH]ncc4c3c3c2C2CCC3C2)cc1 (configuration not stated) | -20.6% (active) |
| COc1cccc(Nc2nc(SC)nc(-c3cccc([N+](=O)[O-])c3)c2C#N)c1 | 112% |
| O=c1[nH]c(-c2cn(-c3ccc(Cl)cc3)nn2)nc2ccccc12 | 100% |
